GLS inh: blocks human kidney-isoform glutaminase activity | O94925 | GLS enzymatic activity, qHTS titration | Potency, µM (series often up to 45.5 µM), for the others: at the top dose activity change, negative = inhibition, hits mostly inhibitors | 410,000 compounds, 0.21% hits | AID 624170; note: % is set by controls: 0 for no effect and ±100 for the full control effect
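Two-point fluorescence kinetic (t0, 30 min RT) for hKGA; glutamate detected via glutamate oxidase–HRP–Amplex Red. Substrate: 1 mM L-glutamine solution; buffer 45 mM KH2PO4, pH 8.2.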
G9a inh: G9a (human) methyltransferase inhibition; G9a H3K9 monomethylation, AlphaScreen, 2 h; Potency, µM (titrated, usually from 102 µM), inactives show top-dose activity, negative = inhibition, hits mostly inhibitors; AID 504332; Q96KQ7; 350,000 compounds, 8.8% hits; note: % is set by controls: 0 for no effect and ±100 for the full control effect; nearly all actives have a fitted effect of over 75% in size
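G9a (20 nM) was preincubated 15 min with compound, then reacted 2 h at room temperature with 500 nM biotin-H3K9 peptide and 20 µM SAM. Monomethyl-H3K9 detected by AlphaScreen using anti-H3K9me1 antibody.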
JMJD2A Tudor: inhibitors of human JMJD2A Tudor domain. Potency, µM (doses to about 114 µM), without a hit: top-dose activity change, negative = inhibition, most hits filed as inhibitors. AlphaScreen JMJD2A-Tudor / H3K4me3 peptide binding. AID 504339. O75164. 390,000 compounds, 4.4% hits; note: % is set by controls: 0 for no effect and ±100 for the full control effect; nearly all actives have a fitted effect of over 50% in size
HP1b chromo inh: HP1-beta chromodomain-methylated histone interaction inhibition | Potency, µM (doses to about 114 µM), for inactives: at the top dose activity change, negative = inhibition, most hits filed as inhibitors | P83916 | AlphaScreen HP1-beta / biotin-H3K9me3 peptide binding | 390,000 compounds, 0.56% hits; note: nearly all actives have a fitted effect of over 70% in size
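AlphaScreen: HP1-beta (50 nM) preformed 30 min with biotin-H3(1-18)K9me3 peptide (50 nM) in PBS pH 7.4, 0.01% Tween-20. Compound added for 30 min at RT, then streptavidin donor/nickel chelate acceptor beads (10 ug/mL) for 30 min.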
BAZ2B block: BAZ2B (human) inhibition | Potency, µM (series often up to 114 µM), for inactives: at the top dose activity change, negative = inhibition, hits mostly inhibitors | 360,000 compounds, 4.4% hits | AlphaScreen BAZ2B-H3K14Ac peptide displacement | Q9UIF8; note: % is set by controls: 0 for no effect and ±100 for the full control effect; nearly all actives have a fitted effect of over 60% in size
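Protein-peptide AlphaScreen: BAZ2B 50 nM, b-H3K14Ac 50 nM, 1x PBS pH 7.4 + 0.01% Tween-20. Preincubation 30 min RT; cpd 30 min RT (top 110 uM); beads 20 min RT, light-protected.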
L3MBTL1 block: L3MBTL1 (human) inhibition; Q9Y468; AlphaScreen L3MBTL1–H3K9me1 peptide binding; Potency, µM (top dose mostly 57.1 µM), for inactives: top-dose activity, negative = inhibition, actives largely listed as inhibitors; 230,000 compounds, 0.66% hits; note: % is set by controls: 0 for no effect and ±100 for the full control effect; nearly all actives have a fitted effect of over 60% in size
Target sequence (Q9Y468 whole entry, looked up): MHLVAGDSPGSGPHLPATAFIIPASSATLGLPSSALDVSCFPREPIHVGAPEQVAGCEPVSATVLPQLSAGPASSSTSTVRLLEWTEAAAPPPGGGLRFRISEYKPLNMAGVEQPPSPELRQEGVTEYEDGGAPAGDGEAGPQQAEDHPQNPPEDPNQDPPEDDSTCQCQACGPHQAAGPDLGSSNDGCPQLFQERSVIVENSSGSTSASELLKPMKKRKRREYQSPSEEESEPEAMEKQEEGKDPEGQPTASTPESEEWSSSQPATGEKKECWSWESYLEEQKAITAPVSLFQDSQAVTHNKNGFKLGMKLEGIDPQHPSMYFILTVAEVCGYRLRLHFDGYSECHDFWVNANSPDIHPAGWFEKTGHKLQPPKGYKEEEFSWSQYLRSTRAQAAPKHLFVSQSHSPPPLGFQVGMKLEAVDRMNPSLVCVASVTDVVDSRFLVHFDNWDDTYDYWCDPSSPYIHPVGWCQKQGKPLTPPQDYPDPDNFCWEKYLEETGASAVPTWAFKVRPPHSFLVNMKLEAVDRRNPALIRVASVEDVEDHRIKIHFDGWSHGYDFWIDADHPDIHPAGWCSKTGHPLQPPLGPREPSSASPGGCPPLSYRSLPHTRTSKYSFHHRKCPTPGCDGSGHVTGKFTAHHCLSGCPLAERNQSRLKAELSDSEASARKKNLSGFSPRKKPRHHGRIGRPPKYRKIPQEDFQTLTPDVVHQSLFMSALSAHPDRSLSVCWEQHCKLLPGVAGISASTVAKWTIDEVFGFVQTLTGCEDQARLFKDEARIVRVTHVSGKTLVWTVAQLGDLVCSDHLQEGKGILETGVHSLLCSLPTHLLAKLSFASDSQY
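Read-out is AlphaScreen signal from streptavidin donor and nickel chelate acceptor beads (10 ug/mL final each) bridging L3MBTL1 (50 nM) and biotinylated K9-monomethylated H3(1-15) peptide (75 nM), after 30 min compound exposure at room temperature.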
Starred values were filed as active, the others as inactive; ? = inconclusive; · = no result shown; ! = repeats disagree; [ ] = remark or other dose. Sampled rows, rich in hits. Any-hit rate of the full collection: about 10%. Calls come from the whole dose curve; as a rule, active = well fitted curve in the direction sought with a large enough effect; inconclusive = small, poorly fitted or top-dose-only effect, or another doubt; inactive = no such curve, though single readings can be large; an effect the other way counts as inactive or inconclusive. Potency is the fitted concentration of half-maximal effect.

SMILES | GLS inh | G9a inh | JMJD2A Tudor | HP1b chromo inh | BAZ2B block | L3MBTL1 block
Cc1ccc(S(=O)(=O)C(CNC(=O)C(=O)NCCc2ccc(F)cc2)c2cccs2)cc1 (configuration not stated) | -3.9% | 4.6%[59 µM] | -0.3% | 25.5% | 0.0% | ·
O=C(O)c1cccc(NC(=S)NC(=O)c2ccc(-c3ccccc3)cc2)c1 | -2.5% | 35.5µM* | -3.5% | 15.7% | -36.4% | -9.7%
COc1cccc(-n2c(Cn3nc(C(F)(F)F)cc3C)n[nH]c2=S)c1 | -7.5% | 8.91µM* | 56.2µM* | 34.1% | -16.0% | 1.7%
CC[C@@H](C)C(N)C(=O)O (some centres not stated) | -4.1% | 0.6%[12.7 µM] | · | · | · | ·
Cn1cccc1C(NC(=O)c1ccccc1)C(Cl)(Cl)Cl (configuration not stated) | -0.8% | 44.7µM* | -26.4% | 0.8% | ? | ·
O=C(OCc1cc(=O)n2nc(-c3cccs3)sc2n1)c1ccc(Cl)cc1 | -3.6% | 14.2%[59 µM] | -24.7% | 12.6% | -25.1% | ·
O=C(NC1CCCC1)c1ccc2c(c1)N(Cc1ccc(C(F)(F)F)cc1)C(=O)c1ccccc1S2 | 1.1% | 3.6%[59 µM] | -8.3% | 26.9% | · | ·
CC(C)(C)c1ccc(-c2n[nH]c(=S)n2Cc2ccccc2)cc1 | 0.0% | -39.4% | -4.2% | 30.0% | -10.8% | ·
COc1ccc(CC(=O)N2CCc3cc(OC)c(OC)cc3C2COc2cc(C)cc(C)c2)cc1OC (configuration not stated) | 4.9% | ? | ? | 2.6% | ? | ·
Oc1ccc(Cl)cc1N=Nc1ccccc1 | 7.2% | 22.4µM* | 35.5µM* | -26.7% | 31.6µM* | ?
Cc1ccc(C)n1-c1ccc(C#N)cn1 | 1.6% | -27.8% | -22.6% | -19.2% | -13.8% | ?
Cc1nc(S(=O)(=O)N(C)Cc2ccccc2)c(C#N)c(C)c1Cl | 8.1% | 7.3%[0.501 µM] | 5.7% | 52.8% | 4.7% | 1.6%
COc1cccc(N=Nc2c(=O)[nH]n3c(=O)c4c([nH]c23)CCC4)c1 | 0.4% | ? | 50.1µM* | ? | 44.7µM* | ?
CCCN1/C(=C2/SC(=S)N(CC)C2=O)C=Cc2ccccc21 | 11.6% | ? | 3.16µM* | ? | 2µM* | ·
CCCCOC(=O)C1[C@H]2C(=O)N(Cc3cccs3)C[C@]23C=C[C@H]1O3 (some centres not stated) | -1.5% | -37.0%[59 µM] | -16.0% | 35.1% | 79.4µM* | -5.0%
Cc1ccc(CN2CCNC(=O)C2CC(=O)O)o1 (configuration not stated) | -2.0% | 50.1µM* | -14.2% | 46.1% | 11.3% | 5.7%
CCOC(=O)c1ccc(S(=O)(=O)NNS(=O)(=O)c2ccc(C)cc2)cc1 | 14.2% | 7.1%[2.33 µM] | -13.2% | 33.8% | 3.2% | ·
O=[N+]([O-])c1cc(O)c2ncccc2c1 | 22.7% | 1.7% | 17.8µM* | 30.3% | 5.62µM* | ·
CC[N+](CC)(CC)CCOC(=O)C(C1CCCC1)C1CCCC1 | 1.5% | · | · | · | · | ·
Oc1cccc(C=NNc2ccccn2)c1 | 11.0% | · | -25.0% | 29.8% | · | ·
CCOc1ccc(N2C(=O)CC(N)C2=O)cc1 (configuration not stated) | -0.9% | 7.94µM* | -11.2% | -24.0% | -0.3% | ?
Cc1nn(C(C)(C)C)c(OC(=O)c2c(F)cccc2F)c1Sc1ccccc1 | 9.5% | 34.1%[59 µM] | 57.7% | 86.8% | 54.1% | ·
Cc1cc2ccccn2c1C(=O)c1ccc([N+](=O)[O-])cc1[N+](=O)[O-] | 8.0% | ? | 20µM* | 39.8µM* | 25.1µM* | ·
C/C(=N/Nc1nc(-c2ccccc2)cc(-c2ccccc2)n1)c1ccc(N)cc1 | · | 11.2µM* | · | · | ? | -16.2%
O=C(c1ccc2c(c1)N(Cc1ccc(Cl)cc1)C(=O)c1ccccc1S2(=O)=O)N1CCCC1 | 3.5% | -33.5%[59 µM] | -23.9% | 27.3% | -19.8% | ·
SMILES | GLS inh | G9a inh | JMJD2A Tudor | HP1b chromo inh | BAZ2B block | L3MBTL1 block
O=C(NCc1ccccc1)[C@]1(C(F)(F)F)C[C@H](CCC2CCCCC2)CCCO1 | · | · | 40.7% | 84.7% | · | ·
COc1ccc(-c2sc3ccccc3c2-c2ccc(O)cc2)cc1 | 5.1% | · | -30.3% | 5.7% | · | -0.9%
CNC(=O)NC(=S)NC(=O)c1ccc(OC)cc1 | 33.4% | 16.2%[12.7 µM] | 15.8µM* | 13.9% | -34.7% | 4.0%
Cc1nc2nc(C)n(-c3ccccc3)c2s1 | 5.4% | 12.6µM* | -27.6% | 14.1% | -2.2% | 2.7%
O=C(O)c1cccc(-n2c(O)c(C=C3N=c4ccccc4=N3)sc2=S)c1 | 20.8% | 50.1µM* | ? | -15.9% | -37.2% | -24.7%
NC(=O)NC(=O)CC1S/C(=N/N=C2/NC(=O)CS2)NC1=O (configuration not stated) | 1.1% | 5.01µM* | 28.2µM* | 21.4% | 20µM* | -2.0%
COc1ccc(NC(=O)c2c[nH]c(=O)n(-c3ccc(C)c(C)c3)c2=O)cc1OC | -0.3% | -8.2% | -15.6% | 40.8% | -0.6% | -1.1%
O=C(NCc1ccco1)c1cc(-c2ccccc2)c(N2CCOCC2)s1 | 7.9% | ? | -28.8% | 8.4% | -12.1% | ·
CN(Cc1ccccc1)C(=O)C1CCN(S(=O)(=O)Cc2ccccc2)CC1 | 9.0% | -4.9%[59 µM] | -24.5% | 28.5% | -2.9% | ·
COCCn1c(=O)c(CCc2ccccc2)nc2cnc(Oc3cccc(Cl)c3)nc21 | · | -0.3%[12.7 µM] | · | · | · | ·
CCN(CC)C(=O)CSc1nnc(-c2ccccc2)n1-c1ccccc1 | 0.6% | 28.2µM* | 50.1µM* | 59.5% | 4.7% | 4.9%
COc1ccccc1-c1nc(C#N)c(N2CCN(c3cccc(Cl)c3)CC2)o1 | -1.8% | 0.708µM* | ? | ? | 6.1% | -12.9%
O=C(CSC1=Nc2ccccc2C2=NC(Cc3ccccc3)C(=O)N12)Nc1ccccc1C(F)(F)F (configuration not stated) | -13.4% | 9.3%[59 µM] | -1.7% | 28.3% | -1.4% | ·
O=C1C=CC(O)(c2cc(=O)c3c(O)cc(O)cc3o2)C=C1 | 18.1% | 44.7µM* | -22.5% | 20.8% | -1.4% | 6.6%
CC(C)CCNC(=O)c1onc(CSc2ccccn2)c1C(=O)NCCC(C)C | 8.3% | · | 35.5µM* | 43.7% | · | ·
CC(C)(C)c1nnc(N/N=C/c2ccccc2O)n(N)c1=O | 27.9% | 78.5%[59 µM] | 22.4µM* | 20.1% | 20µM* | 15.8µM*
CCn1cc2nc(SCc3ccc(F)cc3)n(CCc3ccccc3)c(=O)c2n1 | -5.0% | 0.2%[59 µM] | -13.3% | 19.5% | 1.8% | ·
Cc1ccc(C(=O)N/C(=C/c2ccco2)C(=O)Nc2cccc(C)c2)cc1 | 9.4% | ? | ? | ? | -34.5% | ·
CCOc1ccc(N2C(=O)CC(SCC(=O)O)C2=O)cc1 (configuration not stated) | 75.5% | 50.1µM* | 1.0% | 35.9% | -2.9% | 12.2%
